Data as given in PubChem BioAssay (NCI).
The panel holds about 83,000 compounds, 20% with a hit somewhere; the sample as a whole holds those more often.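 Compound tested at a single concentration for 48 hours in 96-well plates; a percent growth value below 10 was scored as active.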 Unmarked numbers belong to inactive results. Calls of active or inactive are those of the source.

Experiments:
Experiment in all cases: NCI-60 one-dose screen, 48 h (100 = growth as untreated, 0 = no growth, -100 = all killed)
Details in all cases: 10 µM unless noted
[1] = system: NCI-H226 lung
[2] = system: NCI-H322M lung
[3] = system: HOP-62 NSCLC
[4] = system: HOP-92 NSCLC
[5] = system: NCI-H522 lung
[6] = system: A549/ATCC NSCLC
[7] = system: 786-0 renal
[8] = system: COLO 205 colon
[9] = system: DU-145 prostate

SMILES	growth [1]	growth [2]	growth [3]	growth [4]	growth [5]	growth [6]	growth [7]	growth [8]	growth [9]
O=C(CCCN1C(=O)/C(=C/c2ccccc2F)SC1=S)N1CCOCC1	110%	85.5%	119%	86.4%	48.8%	93.1%	89.8%	126%	74.5%
N#Cc1nc(-c2ccccc2)oc1N1CC[C@@H](CO)C1	94%	93.8%	102%	98.5%	95.1%	101%	103%	106%	100%
O=C1[C@H]2Cc3c([nH]c4ccccc34)[C@@H](c3ccc(Br)cc3)N2C(=O)CN1C1CCN(Cc2ccccc2)CC1	39.5%	67%	54%	28.9%	-36.7% (active)	20.7%	41.1%	12.7%	38.8%
C[C@@H]1CN(c2ccc3ncc(C#Cc4cncc(C(=O)Nc5ccc(CN6CCN(C)CC6)c(C(F)(F)F)c5)c4)n3n2)C[C@H](C)O1	-48.8% (active)	-19.4% (active)	-30.1% (active)	-44.4% (active)	-78.8% (active)	-82.5% (active)	-74.8% (active)	-76.8% (active)	-97.5% (active)
Cc1sc2nc(NCc3ccccc3Cl)[nH]c(=O)c2c1C	88.5%	96.6%	93.4%	91.3%	95.3%	84%	91%	113%	98%
NS(=O)(=O)c1cccc(Nc2nc(SCC(=O)c3ccc(Cl)cc3)nc3ccccc23)c1	42.5%	81.5%	36.2%	24.5%	59.4%	79.5%	74.4%	105%	78.3%
CS(=O)(=O)Nc1ccc(-c2nn(-c3ccc(S(C)(=O)=O)cc3)cc2/C=C/C(=O)c2ccc(NC(=O)CO[N+](=O)[O-])cc2)cc1	89.3%	102%	100%	103%	99.1%	101%	102%	114%	116%
NC(=O)c1c(NC(=O)c2ccc(C3CCCCC3)cc2)sc2c1CCC(=O)C2	19.6%	97.8%	56.4%	-15.4% (active)	-2.16% (active)	10.8%	26.3%	-36.1% (active)	49.2%
CS(=O)(=O)c1ccc(-n2cc(/C=C/C(=O)c3ccc(NC(=O)CO[N+](=O)[O-])cc3)c(-c3ccc(Cl)cc3)n2)cc1	72.2%	97.1%	103%	90.2%	103%	91.8%	67.6%	111%	101%
COC(=O)C(C)NS(=O)(=O)/N=C1\NC(=O)NC1=C(Cl)Cl (centres undefined)	106%	102%	111%	107%	101%	105%	103%	115%	109%
C[C@@H](Nc1c(C#N)cnc2ccc(-c3cnc(N)nc3)cc12)c1ccccc1	18.8%	-6.52% (active)	31.1%	-10.5% (active)	-2.38% (active)	15.8%	13.5%	17.3%	12.8%
Nc1cc(-c2c[nH]c3ccc(Cl)cc23)nc2cc(-c3c[nH]c4ccc(Cl)cc34)nn12	71.3%	56.8%	85.7%	28.9%	28.8%	44.2%	60.5%	93.2%	53.4%
COc1ccc2[nH]cc(-c3cc(N)n4nc(-c5c[nH]c6ccc(OC)cc56)cc4n3)c2c1	36.8%	25.4%	76.2%	79.1%	53.9%	-5.78% (active)	-86.4% (active)		-10.5% (active)
Cc1sc2c(c1C)c(=O)nc1c(-c3nc(-c4ccc(F)cc4)no3)n[nH]n12	93.1%	103%	91.8%	91.2%	100%	106%	99.4%	119%	109%
COc1cc(/C=C/C(=O)c2ccc(Cl)cc2)ccc1Oc1nc(NCCO)nc(N2CCOCC2)n1	96.5%	95.8%	92.7%	102%	96.8%	103%	101%	116%	107%
C#Cc1nc(C2=C(C)C(OC(C)=O)/C(=N/OC(C)=O)C2)cs1 (centres undefined)	96.1%	116%	-46.9% (active)	-79.9% (active)	-86.2% (active)	69.7%	-87.9% (active)	51.3%	67%

SMILES	growth [1]	growth [2]	growth [3]	growth [4]	growth [5]	growth [6]	growth [7]	growth [8]	growth [9]
CCOC(=O)c1sc(NCC(=O)Nc2cccc([N+](=O)[O-])c2)c(C(=O)OCC)c1C	-33.7% (active)	-8.8% (active)	-12.9% (active)	-19.5% (active)	-41.5% (active)	-38.1% (active)	-12.4% (active)	-33.4% (active)	-6.75% (active)
CCOc1ccc([C@H]2C(C(=O)c3ccc(Cl)cc3)C3(N[C@@H]2c2ccccc2)C(=O)Nc2ccc(Br)cc23)cc1 (some centres undefined)	47.3%	45.6%	54.5%		51.5%	26%	23%	19.3%	47.6%
COC(=O)C(Cc1ccccc1)NS(=O)(=O)/N=C1\NC(=O)NC1=C(Cl)Cl (centres undefined)	107%	91.4%	101%	49.9%	96.2%	105%	77%	133%	105%
COc1ccc(COc2ccc(/C=C3/C(=O)Nc4cc(Cl)ccc43)cc2)cc1	89.4%	87.7%	95.4%	93.1%	92%	98.7%	110%	101%	98.2%
CC(C)Sc1nc(Nc2ccc(S(N)(=O)=O)cc2)c(C#N)c(-c2ccc(F)cc2)n1					73.5%			79%	25.1%
N#Cc1nc(-c2ccccc2)oc1N1CCC(CO)C1 (centres undefined)	92.6%	88.4%	107%		97.8%	95.2%	101%	116%	104%
CCN(CC)c1ccc(C=O)c(OCc2cn(CC(=O)Nc3ccc(Cl)cc3)nn2)c1	77.5%	94.9%	89.9%	81.4%	80.9%	87.9%	72.9%	111%	81%
Nc1c(C(=O)Nc2ccc(Cl)cc2)sc2nc(-c3cnccn3)cc(-c3cccs3)c12	13.2%	70.2%	44.4%	52.6%	93%	68.8%	71.2%		70.3%
Nc1nc(N)c2c(n1)NC(c1ccc(C(F)(F)F)cc1)CC(c1ccc(Nc3nc(NCCO)nc(Nc4ccc(Cl)cc4)n3)cc1)=N2 (centres undefined)	-40.7% (active)	-61% (active)	71.7%	-65.6% (active)	-80.1% (active)	-66.2% (active)	-90.2% (active)	5.02% (active)	-93.1% (active)
COc1cc(OC)c(S(=O)(=O)NNC(=O)c2ccncc2)cc1C(=O)/C=C/c1ccc(C)cc1	89.5%	62.3%	103%	42.1%	84.9%	93.4%	57.1%		83.1%
N#Cc1c(-c2ccc(Cl)cc2)nc(SCc2ccc(F)cc2)nc1N1CCNCC1	101%	76.7%	80.8%		94.1%	60.2%	62.5%	-27.2% (active)	61%
CC(=NNc1ncnc2ccccc12)c1ccc(S(C)(=O)=O)cc1	96.8%	100%	95%		100%	111%	102%	113%	115%
COc1ccc(CNS(=O)(=O)/N=C2\NC(=O)NC2=C(Cl)Cl)cc1	46.1%	37.1%	46.9%		2.05% (active)	25.7%	28.8%	55.4%	27.9%
Clc1ccc2c(OCCCN3CCOCC3)c3oc4ccccc4c3nc2c1	33.7%	36%	63.6%	45.3%	29%	33.5%	27.4%	12.8%	22.9%
CC(=O)Oc1ccccc1C(=O)Nc1ccc(C(=O)/C=C/c2cccs2)cc1	116%	106%	101%		102%	104%	88.7%	126%	113%
